This note sets out measurements from PubChem BioAssay AID651660 (Broad Institute, 2012).

Usually inhibition stands for the drop in the measured response relative to a control, in per cent.

Out of some 1,900 compounds screened, about 15 (0.8%) were called active. Many of the other results were omitted from the sample, so actives are more common in it than they were. A number with no mark means an inactive call.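 The calls were made as follows: active = every replicate shows at least 50% inhibition; inconclusive = mean inhibition at least 50% but some replicate below; inactive = the rest.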

Sequence of DNA repair protein RAD52 homolog (Homo sapiens) (P43351 whole entry, looked up): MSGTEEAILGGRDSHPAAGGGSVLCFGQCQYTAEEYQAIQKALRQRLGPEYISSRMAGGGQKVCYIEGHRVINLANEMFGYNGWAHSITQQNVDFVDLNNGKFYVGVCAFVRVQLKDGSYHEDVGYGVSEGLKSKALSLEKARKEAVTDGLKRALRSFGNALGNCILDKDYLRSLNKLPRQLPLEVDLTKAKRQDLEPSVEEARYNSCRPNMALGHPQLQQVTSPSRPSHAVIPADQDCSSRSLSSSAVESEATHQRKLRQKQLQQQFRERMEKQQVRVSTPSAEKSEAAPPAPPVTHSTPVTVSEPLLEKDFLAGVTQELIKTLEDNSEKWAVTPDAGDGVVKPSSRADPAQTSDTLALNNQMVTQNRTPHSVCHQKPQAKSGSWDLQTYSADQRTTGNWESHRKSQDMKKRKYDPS

This experiment has as its target DNA repair protein RAD52 homolog (Homo sapiens) (UniProt P43351). Kind of experiment: inhibition of RAD52-mediated strand annealing – biochemical, FRET, single point, primary screen (AID 651660).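 Also: 0% = median of neutral control wells and 100% = median of positive control wells.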 As to conditions: Recombinant RAD52 ssDNA annealing, FRET fluorescence, 30 min; at 18.7 µM; stronger effect = higher value.
With `C[N+]1(C)CCOC(O)(c2ccc(-c3ccc(C4(O)C[N+](C)(C)CCO4)cc3)cc2)C1` (stereo not given), the inhibition was 61.8% (active).
The result for `NCCc1c[nH]c2ccc(F)cc12` reads 0.119%; that for `CCC1(c2ccccc2)C(=O)N(COC)C(=O)N(COC)C1=O`, -5.47%.
For `CC(C)(C)C(O)C(Oc1ccc(Cl)cc1)n1cncn1` (stereo not given), the inhibition is -119%.
The result for `COc1cc2c3cc1Oc1cc(ccc1O)C[C@@H]1c4c(cc(OC)c(O)c4Oc4ccc(cc4)C[C@H]3N(C)CC2)CCN1C` reads 77.6% (active); that for `c1cnc2c(c1)ccc1ncccc12`, -3.46%; that for `O=C1NCCN2CCCC12` (stereo not given), -1.15%.
Take `CN1C(=O)N(C)C(=O)C2(Cc3ccccc3N3CCOCC32)C1=O` (stereo not given): the inhibition was -0.534%.
The result for `C=C1[C@@H](C)[C@H]2[C@H](Cc3ccccc3)NC(=O)[C@]23OC(=O)/C=C/[C@H](O)CCC[C@@H](C)C/C=C/[C@H]3[C@@H]1O` reads -0.777%.
The result for `CCNC(=S)N(C)CCc1cc2c(c(OC)c1C=C1C(=O)N(C)C(=O)N(C)C1=O)OCO2` reads -15%.
